S1P2 antag = antagonists of human S1P2 receptor; O95136; cell-based S1P2 antagonist assay, inhibition at 5 uM; inhibition, % at 5 µM; 97,000 tested, 0.21% active; AID 736; in the data active means inhibition above about 45%;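 further: CRE beta-lactamase reporter cells expressing human S1P2 stimulated with S1P; 0% = agonist at EC80 alone and 100% = agonist plus reference antagonist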
GALR2 ag = activates the human galanin receptor 2; GALR2-expressing cells, agonist activation read-out; activation, % (no concentration beside the values); 140,000 tested, 0.48% active; in the data active means activation above about 5%, passing the limit was not always enough;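 further: 0% = vehicle buffer wells and 100% = reference agonist at full effect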
Target sequence (O43603 whole entry, looked up): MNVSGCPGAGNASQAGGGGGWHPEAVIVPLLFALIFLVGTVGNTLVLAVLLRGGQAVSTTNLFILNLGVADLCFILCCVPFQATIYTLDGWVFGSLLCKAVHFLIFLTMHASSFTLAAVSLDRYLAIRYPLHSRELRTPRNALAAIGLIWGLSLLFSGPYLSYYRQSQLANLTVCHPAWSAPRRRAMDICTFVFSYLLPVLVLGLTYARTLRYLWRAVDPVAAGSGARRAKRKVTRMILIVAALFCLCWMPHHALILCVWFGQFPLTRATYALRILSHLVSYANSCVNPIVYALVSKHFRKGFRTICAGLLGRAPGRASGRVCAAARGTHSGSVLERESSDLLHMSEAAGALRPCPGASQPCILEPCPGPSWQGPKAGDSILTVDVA
S1P2 ag = S1P2 (human) receptor agonism | activation, % at 4.5 µM | 97,000 tested, 0.46% active | O95136 | S1P2-expressing cell line, agonist reporter read-out; in the data active means activation above about 16%;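 further: 0% = vehicle low control and 100% = maximal reference agonist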
GALR2 blocker = GALR2 (human) receptor antagonism; AID 828; inhibition, % at 4 µM; 140,000 tested, 0.39% active; GALR2-expressing cells, antagonist mode; O43603; in the data active means inhibition above about 27%;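 further: cells stimulated with galanin 1-16 at roughly its EC80; 0% = agonist challenge control and 100% = basal control without agonist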
* marks the source's active call; other numbers are inactive results; x = no result shown. Compounds with a hit are over-represented: about 1.2% of the library has one in this group of screens.

SMILES	S1P2 antag	GALR2 ag	S1P2 ag	GALR2 blocker
C(=N\N1CCOCC1)/c1cccs1	x	-1	x	20
COCCCn1c(N)c(-c2nc3ccccc3n2C)c2nc3ccccc3nc21	30	-2	-10	23
Cc1ccc(C2CC(=O)c3cnc(N4CCc5ccccc5C4)nc3C2)cc1 (centres undefined)	3	-4	581*	-5
CCOC(=O)c1c(NC(=O)CSc2nnc3c(Cl)cc(Cl)cn23)sc2c1CCC2	x	1	x	-16
COC(=O)c1ccccc1NC(=O)c1cccc(NC(=O)c2ccc(Br)o2)c1C	-12	-4	-7	-2
CCCCNC(=O)c1cc2c(=O)n3cccc(C)c3nc2n(Cc2ccccc2)c1=N	x	7.7*	x	4
CC(C)CC(=O)Nc1cc([N+](=O)[O-])ccc1Cl	7	-3	17*	-8
CCOc1ccc(C2NC(=O)C(C#N)=C(S)N2c2ccc(OC)cc2)cc1OC (centres undefined)	16	-1	-6	2
COCCCNC(=O)CC(NS(=O)(=O)c1ccc(Cl)cc1)c1ccc(OC)cc1 (centres undefined)	-15	-2	-4	-12
O=C(/C=C/c1ccco1)Nc1ccccn1	x	0	x	-4
CC(C)c1ccc(-c2nc(N3CCCC3)nc3n[nH]c(N)c23)cc1	x	6.2*	x	3
CCOC(=O)c1c(NC(=O)CSc2n[nH]c(-c3ccco3)n2)sc(C)c1C	-12	-2	23*	-6
CCOC(=O)Nc1ccc2c(c1)N(C(=O)CCN1CCOCC1)c1ccccc1S2=O (centres undefined)	29	-2	-10	41*
Cc1nnc(Sc2nc3c(c(=O)[nH]c(=O)n3C)n2CCCc2ccccc2)s1	-31	-3	27*	-5
O=C(N/N=C/C=C/c1ccccc1)C(O)c1ccccc1 (centres undefined)	9	-5	-5	30*
CCn1c2ccc(C)cc2c2nnc(NN)nc21	x	1	x	-9
Cc1ccc(NC(=S)NCCc2ccc(S(N)(=O)=O)cc2)c(C)c1	13	0	102*	-5
CCCc1nc(N)c(C#N)c(N)c1C#N	-37	-1	17*	-4
O=C(O)C1CC=CCC1C(=O)Nc1ccc(N2CCN(Cc3ccccc3)CC2)cc1 (centres undefined)	x	-1	x	9
CC1CCC(NCc2ccco2)CC1 (centres undefined)	-7	-3	0	-9
Cc1ccc(CNCCC2=CCCCC2)cc1	-1	-2	-4	-3
COc1ccc(-c2nc3ccccn3c2NCc2ccc3c(c2)OCO3)cc1	-14	-4	-8	3
O=C(CCCn1c(=S)[nH]c2cc3c(cc2c1=O)OCO3)N1CCN(c2ccccc2F)CC1	-2	-3	31*	13
Cc1cccn2c(=O)c3cc(C(=O)NCCN4CCOCC4)c(=N)n(CCc4ccccc4)c3nc12	-32	7.9*	39*	-29
Cn1c(-c2c(N)n(C3CCCC3)c3nc4ccccc4nc23)nc2ccccc21	93*	0	-15	21
SMILES	S1P2 antag	GALR2 ag	S1P2 ag	GALR2 blocker
COc1ccc2sc(SCCCS(=O)(=O)O)[n+](CCCS(=O)(=O)[O-])c2c1	x	0	x	1
CSc1nnc(-c2cc3c(s2)-c2ccccc2CC3)o1	17	0	-3	-4
COc1ccc(C2CC(C(F)(F)F)n3ncc(C(=O)O)c3N2)cc1OC (centres undefined)	-3	-2	-3	-2
O=C(NC1=NCCS1)C1CC2CCC1C2 (centres undefined)	14	-2	18*	9
CCCCC(=O)NC(=S)Nc1c(C)cc(Br)cc1C	x	0	x	-22
COc1ccc(NC(=O)c2cccs2)cc1	1	-2	-5	19
CS(=O)(=O)c1ncc(Cl)c(C(=O)Nc2ccc(N3CCOCC3)cc2)n1	x	-1	x	29*
COc1ccc(OC)c(C(=O)CSc2nc3cccnc3n2C)c1	-15	-3	32*	8
Nc1c(C(=O)NCCN2CCOCC2)c2nc3ccccc3nc2n1CCc1ccccc1F	-38	5.3*	45*	-19
CC(C)CC1NC(=S)N(Cc2ccccc2)C1=O (centres undefined)	x	0	x	-7
CCn1c2ccc(OC)cc2c2nc3ccccc3nc21	-33	-1	34*	-1
Cc1cc(/C=C2/SC(=O)N(CC(=O)N3CCOCC3)C2=O)c(C)n1-c1ccccc1F	x	3	x	8
O=C(NCc1cccnc1)/C(=C/c1ccc(-c2ccc(Cl)cc2)o1)S(=O)(=O)c1ccccc1	54*	1	-5	24
CN(C)CCCNS(=O)(=O)c1ccc(N2CCC(c3ccc(Cl)cc3)=N2)cc1	-214	132*	202*	-2
Cc1nc(NCc2ccc3c(c2)OCO3)c2nnn(Cc3ccccc3)c2n1	x	6.8*	x	-4
